From PubChem BioAssay AID1159580 (chemical genetic matrix, 2015)
Values joined by “and” are separate entries in the source; they are usually repeats but may differ in a detail not shown here. Equal values may be shown once. The whole screen tested about 5,500 compounds, of which about 2,000 (36%) were called active. About 18% were inconclusive and are not listed. Rule as the data show it: active = normalized growth mostly below about 0.91 (no sharp cut-off); inconclusive = no clear call, values can overlap the other calls; inactive = mostly above about 0.92. The list shows a part of the results.

Assay: chemical genetic growth profiling, strain panel (AID 1159580);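 also: tested at 20 µM; growth read once vehicle control cultures reached saturation at 30 °C; 1 = growth at the plate median or of vehicle wells; lower values mean less growth of the strain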
Conditions: S. cerevisiae deletion strains, growth OD

Measured: normalized growth

c1ccc2c(CC3=NCCN3)cccc2c1
inactive: locus YAL013W, strain DEP1, hits give low values 1.01 | locus YAL021C, strain ccr4, hits give low values 0.944 | locus YAL026C, strain drs2, hits give low values 0.982 | locus YAL030W, strain snc1, hits give low values 0.986 | locus YBL061C, strain skt5, hits give low values 0.985 | locus YBR009C, strain hhf1, hits give low values 0.987 | locus YBR021W, strain FUR4, hits give low values 0.999 | locus YBR023C, strain chs3, hits give low values 0.984 | locus YBR171W, strain sec66, hits give low values 0.976 | locus YBR229C, strain ROT2, hits give low values 1.01 | locus YBR231C, strain swc5, hits give low values 0.985 | locus YBR279W, strain paf1, hits give low values 0.99 | locus YCL011C, strain gbp2, hits give low values 0.97 | locus YCL016C, strain dcc1, hits give low values 0.996 | locus YCL029C, strain bik1, hits give low values 1.03 | locus YCL061C, strain MRC1, hits give low values 0.981 | locus YCL069W, strain vba3, hits give low values 0.955 | locus YCR088W, strain abp1, hits give low values 0.98 | locus YDL005C, strain med2, hits give low values 0.962 | locus YDL035C, strain GPR1, hits give low values 1.01 | locus YDL040C, strain nat1, hits give low values 0.971 | locus YDL074C, strain BRE1, hits give low values 1.01 | locus YDL101C, strain DUN1, hits give low values 1.01 | locus YDL134C, strain PPH21, hits give low values 1.01 | locus YDL185W, strain tfp1, hits give low values 1.01 | locus YDL192W, strain arf1, hits give low values 1.02 | locus YDR001C, strain nth1, hits give low values 0.99 | locus YDR069C, strain doa4, hits give low values 0.947 | locus YDR101C, strain arx1, hits give low values 1.02 | locus YDR137W, strain rgp1, hits give low values 0.985 | locus YDR150W, strain NUM1, hits give low values 1.01 | locus YDR159W, strain sac3, hits give low values 0.958 | locus YDR162C, strain NBP2, hits give low values 1 | locus YDR195W, strain ref2 0.96 | locus YDR297W, strain sur2, hits give low values 0.975 | locus YDR318W, strain mcm21, hits give low values 1.02 | locus YDR334W, strain swr1, hits give low values 0.958 | locus YDR335W, strain msn5, hits give low values 0.981 | locus YDR388W, hits give low values 1.02 | locus YDR392W, strain spt3, hits give low values 0.863 | locus YDR502C, strain sam2, hits give low values 1.02 | locus YEL003W, strain gim4, hits give low values 0.945 | locus YEL037C, strain rad23, hits give low values 0.964 | locus YEL061C, strain CIN8 (second series), hits give low values 0.965 | locus YEL061C, strain CIN8, hits give low values 1.01 | locus YER015W, strain faa2, hits give low values 0.959 | locus YER016W, strain bim1, hits give low values 0.979 | locus YER110C, hits give low values 1.02 | locus YER111C, strain swi4, hits give low values 0.968 | locus YER155C, strain BEM2 (second series), hits give low values 0.98 | locus YER155C, strain BEM2, hits give low values 1 | locus YER167W, strain BCK2, hits give low values 1.02 | locus YFR010W, strain ubp6, hits give low values 0.96 | locus YGL078C, strain dbp3, hits give low values 1.02 | locus YGL086W, strain mad1, hits give low values 1.01 | locus YGL167C, strain pmr1, hits give low values 0.98 | locus YGL173C, strain kem1, hits give low values 0.976 | locus YGL227W, strain vid30, hits give low values 0.975 | locus YGL240W, strain doc1, hits give low values 0.98 | locus YGL248W, strain PDE1, hits give low values 1.01 | locus YGL253W, strain hxk2, hits give low values 0.98 | locus YGR078C, strain PAC10, hits give low values 1.01 | locus YGR135W, strain pre9, hits give low values 1.02 | locus YGR229C, strain SMI1, hits give low values 1.01 | locus YGR252W, strain gcn5, hits give low values 0.984 | locus YHR013C, strain ard1, hits give low values 0.901 | locus YHR027C, strain rpn1, hits give low values 0.972 | locus YHR030C, strain SLT2, hits give low values 1.01 and 0.973 | locus YHR079C, strain IRE1 (second series), hits give low values 1.02 | locus YHR079C, strain IRE1, hits give low values 0.961 | locus YHR094C, strain hxt1, hits give low values 1.01 | locus YHR129C, strain ARP1, hits give low values 1 | locus YHR142W, strain chs7, hits give low values 0.978 | locus YHR200W, strain rpn10, hits give low values 1.02 | locus YIL066C, strain RNR3, hits give low values 1.01 | locus YIL073C, strain SPO22, hits give low values 1.06 | locus YIL125W, strain kgd1, hits give low values 1.01 | locus YIR030C, strain dcg1, hits give low values 1.03 | locus YJL092W, strain hpr5, hits give low values 0.968 | locus YJL095W, strain BCK1 (second series), hits give low values 0.987 | locus YJL095W, strain BCK1, hits give low values 1.01 and 1 | locus YJL115W, strain asf1, hits give low values 0.976 | locus YJL129C, strain trk1, hits give low values 0.921 | locus YJL134W, strain LCB3, hits give low values 1.01 | locus YJL154C, strain vps35, hits give low values 0.972 | locus YJL164C, strain tpk1, hits give low values 0.978 | locus YJL166W, strain qcr8, hits give low values 0.968 | locus YJL168C, strain set2, hits give low values 1.02 | locus YJL187C, strain SWE1 (second series), hits give low values 1.01 | locus YJL187C, strain SWE1, hits give low values 0.976 | locus YJR043C, strain POL32, hits give low values 1.01 | locus YJR066W, strain TOR1, hits give low values 0.928
